PubChem BioAssay (NCATS)
Results filed as inconclusive are left out. Calls of active or inactive are those of the source. Unless noted, calls come from the whole dose curve; as a rule, active = well fitted curve in the direction sought with a large enough effect; inconclusive = small, poorly fitted or top-dose-only effect, or another doubt; inactive = no such curve, though single readings can be large; an effect the other way counts as inactive or inconclusive.

What was measured:
[1] = biological target: Androgen receptor (Homo sapiens) (UniProt P10275); experiment: qHTS assay for small molecule agonists of androgen receptor signaling (AID 588515; active = well fitted curve in the direction sought with a large enough effect in the signal ratio, with a control signal flat; the % refers to the signal ratio; note: % is set by controls: 0 for no effect and ±100 for the full control effect); conditions: AR-UAS-bla HEK293, beta-lactamase ratio, agonist 16 h; active compounds read high
In short: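 Stimulation of an AR-responsive β-lactamase reporter in GripTite HEK293 cells was measured after 16 h compound exposure at 37 °C, via CCF4 fluorescence after 2 h RT. EC50 from Hill fits, normalized to R1881 at 30 nM.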

[2] = biological target: Luciferin 4-monooxygenase (Photinus pyralis) (UniProt P08659); experiment: Biochemical firefly luciferase enzyme assay for NPC (AID 624030); note: nearly all actives have a fitted effect of over 70% in size; note: potency is the fitted concentration of half-maximal effect
In short: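 Purified P. pyralis luciferase at 10 nM in 50 mM Tris Acetate (final), luminescence read within 5 minutes of enzyme addition to compounds. Activity normalised to PTC124 versus DMSO; concentration-response curves classed by r2, magnitude and activity.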

[3] = S16 Schwann cell viability assay (CellTiter-Glo assay) (AID 624031);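 note: native untransfected S16 rat Schwann cells; cellular ATP luminescence as a viability measure; plate controls were DMSO-treated cells for no effect and cell-free wells for full effect; nearly all actives have a fitted effect of over 70% in size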
In short: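 Concentration-effect curves come from CellTiter-Glo luminescence of S16 rat Schwann cells after 24 h compound exposure. Each reading was normalized to DMSO wells (0%) and wells without cells, and curves were ranked by r2 and response magnitude.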

[4] = S16 Schwann cell PMP22 intronic element firefly luciferase assay (AID 624032); note: nearly all actives have a fitted effect of over 30% in size; note: potency is the fitted concentration of half-maximal effect
In short: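 Rat S16 Schwann cells stably carrying firefly luciferase driven by a PMP22 intronic element, in 10% FBS, treated 24 h at 37 C. ONE-Glo luminescence normalized to PTC124 control and DMSO (0%); curves classed by r2, magnitude and activity.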

[5] = S16 Schwann cell PMP22 intronic element beta-lactamase assay (AID 624044; calls by dose curve; note: nearly all actives have a fitted effect of over 15% in size; note: potency is the fitted concentration of half-maximal effect;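 for ratio activity, negative = inhibition: 0% = DMSO and -100% = potassium clavulanate positive control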); conditions: S16 rat Schwann cells, PMP22 element beta-lactamase FRET, 24 h; ratio activity, negative = inhibition: at 38.3 µM (top of the series)
In short: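 Beta-lactamase reporter under a PMP22 intronic regulatory element in stable S16 rat Schwann cells; 24 h compound exposure. 460 nm blue signal normalized between DMSO (0%) and potassium clavulanate, with 535 nm FRET tracking viability; curves classed by r2 and response.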

PC26 = experiment: qHTS profiling for inhibitors of Plasmodium falciparum proliferation (AID 504749); note: nearly all actives have a fitted effect of over 60% in size; note: potency is the fitted concentration of half-maximal effect;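 for activity, negative = inhibition: 0% = DMSO vehicle and full inhibition = artemisinin control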; conditions: P. falciparum in erythrocytes, SYBR Green DNA, 72 h; series mostly up to 28.7 µM
In short: (§1)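 SYBR Green fluorescence (ex 485 nm, em 535 nm) reports parasite DNA after 72 h compound exposure of infected red cells at 0.3% parasitemia, 2.5% hematocrit; signal normalized to 0.29 uM artemisinin and vehicle wells.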

PC49 = experiment: as above; conditions: P. falciparum in erythrocytes, SYBR Green DNA, 72 h; series mostly up to 28.7 µM
In short: as §1

TAB109 = experiment: as above; conditions: P. falciparum in erythrocytes, SYBR Green DNA, 72 h; series mostly up to 28.7 µM
In short: as §1

[6] = biological target: Tumor susceptibility gene 101 protein (Homo sapiens) (UniProt Q99816); experiment: qHTS Assay for Iinhibitors of HIV-1 Budding by Blocking the Interaction of PTAP/TSG101: Hit Validation (AID 651600); note: % is set by controls: 0 for no effect and ±100 for the full control effect; nearly all actives have a fitted effect of over 70% in size
In short: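 Measuring PTAP–Tsg101 interaction by FP: protein at 10 uM and fluorescent peptide at 50 nM (final), buffer 10 mM HEPES pH 7.5 with 0.15 M NaCl, 3 mM EDTA, 0.1 mM TCEP, 0.01% Tween 20; 20 min incubation, r.t.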

[7] = Confirmation and Secondary Assay for Modulators of Hemoglobin Beta Chain Splicing at IVS2 654 locus (AID 910);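 note: HeLa cells stably carrying EGFP split by mutant beta-globin IVS2-654 intron; % of control where 0% means no effect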
In short: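 HeLa cells stably expressing EGFP interrupted by β-globin IVS2-654 intron, seeded overnight in Opti-MEM/2% FCS, then treated 2 days at 37 °C. Restored splicing read as total peak GFP intensity per well by laser scanning cytometry (488 nm excitation, 500–520 nm emission); 500 nM antisense PNA as control.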

[8] = biological target: Cytochrome P450 3A4 (Homo sapiens) (UniProt P08684); experiment: qHTS Assay for Inhibitors and Substrates of Cytochrome P450 3A4 (AID 884); note: % is set by controls: 0 for no effect and ±100 for the full control effect; nearly all actives have a fitted effect of over 50% in size
In short: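 Luminescent readout of luciferin produced by CYP3A4 (20 nM) dealkylation of Luciferin-PPXE, 25 uM (its KM). NADPH-driven reaction ran 60 min at RT after 10 min compound preincubation; data scaled to 57 uM ketoconazole as 100% inhibition.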

Luciferin 4-monooxygenase (Photinus pyralis), sequence (P08659 whole entry, looked up): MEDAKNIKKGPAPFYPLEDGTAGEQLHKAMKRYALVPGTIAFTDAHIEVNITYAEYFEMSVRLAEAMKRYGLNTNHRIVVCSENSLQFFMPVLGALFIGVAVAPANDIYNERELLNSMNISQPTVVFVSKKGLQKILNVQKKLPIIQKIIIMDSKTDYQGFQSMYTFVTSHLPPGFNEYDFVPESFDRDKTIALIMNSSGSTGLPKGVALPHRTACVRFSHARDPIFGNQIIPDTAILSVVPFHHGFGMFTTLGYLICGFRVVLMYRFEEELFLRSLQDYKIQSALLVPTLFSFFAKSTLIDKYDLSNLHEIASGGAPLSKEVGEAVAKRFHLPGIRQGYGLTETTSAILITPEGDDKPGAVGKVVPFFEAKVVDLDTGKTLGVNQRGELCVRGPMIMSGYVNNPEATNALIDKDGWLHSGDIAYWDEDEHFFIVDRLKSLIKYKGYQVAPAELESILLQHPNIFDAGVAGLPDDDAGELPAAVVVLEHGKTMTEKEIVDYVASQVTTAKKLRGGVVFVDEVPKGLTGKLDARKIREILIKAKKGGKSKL
Androgen receptor (Homo sapiens), sequence (P10275 whole entry, looked up): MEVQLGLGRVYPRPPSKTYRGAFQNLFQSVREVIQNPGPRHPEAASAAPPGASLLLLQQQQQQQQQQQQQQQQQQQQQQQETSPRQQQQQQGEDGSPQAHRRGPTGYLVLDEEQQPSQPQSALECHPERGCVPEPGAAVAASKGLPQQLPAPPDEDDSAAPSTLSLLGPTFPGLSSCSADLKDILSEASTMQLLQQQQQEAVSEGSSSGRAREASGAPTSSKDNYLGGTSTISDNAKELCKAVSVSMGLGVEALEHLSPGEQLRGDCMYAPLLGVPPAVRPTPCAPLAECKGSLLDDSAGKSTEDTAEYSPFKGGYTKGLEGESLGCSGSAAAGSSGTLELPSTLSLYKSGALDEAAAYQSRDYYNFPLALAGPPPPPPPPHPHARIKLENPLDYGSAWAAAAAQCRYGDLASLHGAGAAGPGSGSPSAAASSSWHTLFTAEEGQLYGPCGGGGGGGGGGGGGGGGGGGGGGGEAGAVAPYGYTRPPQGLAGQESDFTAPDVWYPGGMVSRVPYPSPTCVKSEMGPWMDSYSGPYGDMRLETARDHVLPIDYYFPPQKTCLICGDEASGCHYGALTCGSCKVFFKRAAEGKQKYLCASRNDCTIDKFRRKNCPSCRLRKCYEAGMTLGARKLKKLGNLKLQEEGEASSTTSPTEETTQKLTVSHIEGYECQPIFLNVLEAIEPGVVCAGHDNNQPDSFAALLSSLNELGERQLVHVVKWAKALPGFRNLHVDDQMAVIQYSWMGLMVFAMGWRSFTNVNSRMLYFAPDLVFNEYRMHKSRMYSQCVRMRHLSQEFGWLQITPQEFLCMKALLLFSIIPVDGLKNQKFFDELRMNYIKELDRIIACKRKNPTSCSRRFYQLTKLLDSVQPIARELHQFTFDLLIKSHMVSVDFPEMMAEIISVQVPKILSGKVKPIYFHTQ
Tumor susceptibility gene 101 protein (Homo sapiens), sequence (Q99816 whole entry, looked up): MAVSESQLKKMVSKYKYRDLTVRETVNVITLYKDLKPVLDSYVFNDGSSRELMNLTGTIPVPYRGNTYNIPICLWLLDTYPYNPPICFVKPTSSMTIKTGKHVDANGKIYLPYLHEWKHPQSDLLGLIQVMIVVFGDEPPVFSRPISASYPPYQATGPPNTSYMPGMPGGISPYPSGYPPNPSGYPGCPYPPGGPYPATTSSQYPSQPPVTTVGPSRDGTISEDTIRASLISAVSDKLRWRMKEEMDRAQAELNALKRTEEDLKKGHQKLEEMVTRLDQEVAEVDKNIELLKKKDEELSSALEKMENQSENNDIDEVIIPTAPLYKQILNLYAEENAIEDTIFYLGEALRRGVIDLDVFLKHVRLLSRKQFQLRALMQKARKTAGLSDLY
Cytochrome P450 3A4 (Homo sapiens), sequence (P08684 whole entry, looked up): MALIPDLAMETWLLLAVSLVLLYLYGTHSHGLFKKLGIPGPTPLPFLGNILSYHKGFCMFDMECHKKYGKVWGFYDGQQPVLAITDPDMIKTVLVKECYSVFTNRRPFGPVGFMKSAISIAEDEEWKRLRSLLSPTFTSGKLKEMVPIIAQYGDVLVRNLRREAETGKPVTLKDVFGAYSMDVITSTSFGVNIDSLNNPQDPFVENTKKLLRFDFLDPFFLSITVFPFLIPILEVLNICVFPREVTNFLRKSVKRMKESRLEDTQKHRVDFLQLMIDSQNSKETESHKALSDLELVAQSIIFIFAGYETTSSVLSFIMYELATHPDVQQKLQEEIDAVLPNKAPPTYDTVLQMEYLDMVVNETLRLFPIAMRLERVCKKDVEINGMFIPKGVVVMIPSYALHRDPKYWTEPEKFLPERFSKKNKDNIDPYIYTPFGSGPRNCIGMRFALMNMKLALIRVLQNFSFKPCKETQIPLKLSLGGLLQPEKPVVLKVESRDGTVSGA

CC1CCC(C(C)C)C(O)C1 (stereo not drawn)
inactive: activation [1] 13.2% | Potency [2] | Potency [3] | Potency [4] | Potency [5] | Potency (PC26) | Potency (PC49) | Potency (TAB109)

CC[C@@H](C)C(N)C(=O)O (stereo partly drawn)
inactive: Potency [2] | Potency [3] | Potency [4] | Potency (PC26) | Potency (PC49) | Potency (TAB109)

O=c1ccn(C2OC(COP(=O)(O)OC3C(CO)OC(n4ccc(=O)[nH]c4=O)C3O)C(O)C2O)c(=O)[nH]1 (stereo not drawn)
inactive: Potency [2] | Potency [3] | Potency [4] | Potency [5] | Potency (PC26) | Potency (PC49) | Potency (TAB109)

C=C1[C@@H]2CC[C@H](C2)C1(C)C
inactive: Potency [2] | Potency [3] | Potency [4] | Potency [5] | Potency (PC26) | Potency (PC49) | Potency (TAB109)

C[C@@H]1C(SC2Cn3cnc[n+]3C2)=C(C(=O)[O-])N2C(=O)[C@H]([C@@H](C)O)[C@@H]12 (stereo partly drawn)
inactive: Potency [2] | Potency [3] | Potency [4] | Potency (PC26) | Potency (PC49) | Potency (TAB109)

CC(=O)Nc1ccc2nc3c(=O)[nH]c(=O)[nH]c3nc2c1
inactive: Potency [6]

CC[C@@H]1/C=C(\C)C[C@H](C)C[C@H](OC)[C@H]2O[C@@](O)(C(=O)C(=O)N3CCCC[C@H]3C(=O)O[C@H](/C(C)=C/[C@@H]3CC[C@H](Cl)[C@H](OC)C3)[C@H](C)[C@@H](O)CC1=O)[C@H](C)C[C@@H]2OC
inactive: Potency [2] | Potency [3] | Potency [4] | Potency [5] | Potency (PC26) | Potency (PC49) | Potency (TAB109)

Cc1ccc(S(=O)(=O)NC(=O)NC(C)Cc2ccccc2)cc1 (stereo not drawn)
inactive: Potency [2] | Potency [3] | Potency [4] | Potency (PC26) | Potency (PC49) | Potency (TAB109)

Cc1cnc(C(=O)O)cn1
inactive: Potency [2] | Potency [3] | Potency [4] | Potency [5] | Potency (PC26) | Potency (PC49) | Potency (TAB109)

CC(=O)OCC1=C(C(=O)O)N2C(=O)C(NC(=O)CSc3ccncc3)[C@@H]2SC1 (stereo partly drawn)
inactive: Potency [7]

Cc1ccc(Nc2ncccc2C(=O)O)cc1C
active: Potency [2] 11400 nM
inactive: Potency [3] | Potency [4] | Potency [5] | Potency (PC26) | Potency (PC49) | Potency (TAB109)

CC(C)C[C@@H](NC(=O)[C@@H](Cc1ccccc1)NC(=O)c1cnccn1)B(O)O
inactive: Potency [2] | Potency [3]
active: Potency [4] 5.1 nM | Potency [5] 22.4 nM | Potency (PC26) 338 nM | Potency (PC49) 158 nM | Potency (TAB109) 70.8 nM

CC12C=CC(=O)C=C1[C@@H](F)CC1C2C(O)CC2(C)C1CC[C@]2(O)C(=O)CO (stereo partly drawn)
inactive: Potency [2] | Potency [3] | Potency [4] | Potency (PC26) | Potency (PC49) | Potency (TAB109)

CO/N=C(/C(=O)NC1C(=O)N2C(C(=O)O)=C(COC(N)=O)CSC12)c1ccco1 (stereo not drawn)
inactive: Potency [8] | Potency [7]

COC(c1ccccc1)(c1ccccc1)C(Oc1nc(C)cc(C)n1)C(=O)O (stereo not drawn)
inactive: Potency [2] | Potency [3] | Potency [4] | Potency [5] | Potency (PC26) | Potency (PC49) | Potency (TAB109)

CCN(CC)C(=O)Nc1ccc(OC[C@H](O)CNC(C)(C)C)c(C(C)=O)c1
inactive: Potency [2] | Potency [3] | Potency [4] | Potency [5] | Potency (PC26) | Potency (PC49) | Potency (TAB109)

CCCCC/C(C=O)=C/c1ccccc1
inactive: Potency [2] | Potency [3] | Potency [4] | Potency [5] | Potency (PC26) | Potency (PC49) | Potency (TAB109)

CC(=O)NC[C@@H]1CN(c2ccc(N3CCOCC3)c(F)c2)C(=O)O1
inactive: Potency [2] | Potency [3] | Potency [4] | Potency [5] | Potency (PC26) | Potency (PC49) | Potency (TAB109)

C=C[C@H]1CN2CCC1C[C@H]2[C@H](O)c1ccnc2ccc(OC)cc12 (stereo partly drawn)
inactive: Potency [2] | Potency [3] | Potency [4]
active: ratio activity, negative = inhibition [5] -10.4% | Potency (PC26) 601 nM | Potency (PC49) 1260 nM | Potency (TAB109) 501 nM
